Bioassay records (PubChem)
The list is not random: actives were taken first. Their share in the collection is about 3.1%.
Mcl1 Bid PPI: Mcl-1/Bid interaction inhibition; Q07820; TR-FRET Mcl-1/Bid-Dy647 peptide binding, 1536-well; inhibition, % at 21.7 µM; 0.97% of 220,000 active; AID 1021;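 active = compounds that cut the binding signal by more than half at the single screening dose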;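 note: His-tagged Mcl-1 with europium anti-His antibody binding Bid BH3 peptide; 0% = Mcl-1 plus peptide wells and 100% = peptide-only wells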
p47phox inh: blocks human p47phox regulatory protein of NADPH oxidases | P14598 | p47phox/p22phox peptide binding, fluorescence polarization, 2 h | inhibition, % at 24.7 µM | 0.53% of 220,000 active | AID 1274;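 active = inhibition above about 30%, limit read from the data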;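 note: 0% = p47phox with labelled peptide and 100% = labelled peptide alone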
Mcl1-Noxa inh: disrupts binding of human Mcl-1 to Noxa peptide. Q07820. inhibition, % at 21.7 µM. 1.5% of 220,000 active. TR-FRET Mcl-1/Noxa peptide binding, 2 h;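 active = compounds that cut the protein-peptide binding signal by more than 50% relative to plate controls in a single-dose test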;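 note: His-tagged Mcl-1 with rhodamine Noxa BH3 peptide and terbium anti-His antibody; 0% = Mcl-1 plus Noxa peptide wells and 100% = peptide-only wells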
14-3-3 Bad PPI: disrupts binding of bovine 14-3-3 zeta to phospho-Bad peptide | P63103 | TR-FRET 14-3-3zeta/Dy647-pBad peptide displacement, 1 h | inhibition, % at 21.7 µM | 0.71% of 220,000 active;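 active = inhibition above about 70%, limit read from the data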;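 note: 0% = full 14-3-3 plus peptide FRET controls and 100% = background without 14-3-3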
Target sequence (P63103 whole entry, looked up): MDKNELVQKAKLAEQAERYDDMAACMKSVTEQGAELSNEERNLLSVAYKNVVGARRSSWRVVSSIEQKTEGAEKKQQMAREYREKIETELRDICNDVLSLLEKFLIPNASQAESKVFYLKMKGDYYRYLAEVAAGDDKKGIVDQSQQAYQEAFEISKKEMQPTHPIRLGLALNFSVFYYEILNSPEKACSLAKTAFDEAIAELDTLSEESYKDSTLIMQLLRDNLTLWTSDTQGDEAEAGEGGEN
Bim-Mcl-1: human Bim-Mcl-1 interaction inhibition | 0.1% of 190,000 active | Bead-based flow cytometry, Bim peptide-Mcl-1 binding | Q07820 | inhibition, % at 10 µM; in the data active = inhibition above about 40%;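 note: 0% = no compound tracer wells and 100% = peptide blocker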
Active calls of the source: *.

Screening COc1ccc(/C=N/NC(=O)c2ccc(N(C)S(=O)(=O)c3ccccc3)cc2)cc1 returned Mcl1 Bid PPI -13, p47phox inh -1, Mcl1-Noxa inh -3, 14-3-3 Bad PPI 0 and Bim-Mcl-1 -2.
For O=C(/C=C/c1ccc(Cl)cc1)NCc1ccco1 the results were Mcl1 Bid PPI -25, p47phox inh 17, Mcl1-Noxa inh -17, 14-3-3 Bad PPI 7 and Bim-Mcl-1 -5.
`O=c1cc(-c2ccc(O)c(O)c2)oc2cc(O)cc(O)c12` gave Mcl1 Bid PPI -65, p47phox inh -13, Mcl1-Noxa inh 66* and 14-3-3 Bad PPI 22.
Screening CCOc1ccc2c(c1)C(c1cccs1)=NNC(c1cccnc1)=N2 returned Mcl1 Bid PPI -15, p47phox inh 44*, Mcl1-Noxa inh 14, 14-3-3 Bad PPI 0 and Bim-Mcl-1 0.
For O=C(O)c1c(-n2cccc2)sc2c1CCCC2 the results were Mcl1 Bid PPI -18, p47phox inh -13, Mcl1-Noxa inh 14, 14-3-3 Bad PPI -5 and Bim-Mcl-1 -3.
`CC1=CN2C(=N)/C(=C/c3ccc([N+](=O)[O-])o3)C(=O)N=C2S1` gave Mcl1 Bid PPI 6, p47phox inh -88, Mcl1-Noxa inh 65*, 14-3-3 Bad PPI 16 and Bim-Mcl-1 -3.
CCOC(=O)/C(C#N)=C/C=C1\C=Cc2ccccc2N1CC was read as Mcl1 Bid PPI -36, p47phox inh 124*, Mcl1-Noxa inh -2, 14-3-3 Bad PPI -16 and Bim-Mcl-1 -2.
Screening O=c1c2ccccc2c(C=Nc2ccccc2O)c(O)n1-c1nccs1 returned Mcl1 Bid PPI -23, p47phox inh -22, Mcl1-Noxa inh 26 and 14-3-3 Bad PPI 1.
For Cc1ccc(-c2cc(C(F)F)n3ncc(C(=O)Nc4cn(C)nc4C)c3n2)cc1 the results were Mcl1 Bid PPI -16, p47phox inh 1, Mcl1-Noxa inh 2, 14-3-3 Bad PPI -8 and Bim-Mcl-1 0.
Screening CCCCCCN1C=CC(=C/C=C(\C#N)C(=O)OCC)C=C1 returned Mcl1 Bid PPI 1, p47phox inh 33*, Mcl1-Noxa inh 5, 14-3-3 Bad PPI -16 and Bim-Mcl-1 -2.
O=[N+]([O-])c1ccc(O)c(/C=N/Nc2ccc(Cl)nn2)c1 was read as Mcl1 Bid PPI -4, p47phox inh -6, Mcl1-Noxa inh 79*, 14-3-3 Bad PPI -12 and Bim-Mcl-1 1.
Screening O=c1[nH]c(CN2CCc3ccccc3C2)nc2ccccc12 returned Mcl1 Bid PPI 10, p47phox inh 12, Mcl1-Noxa inh 25, 14-3-3 Bad PPI -17 and Bim-Mcl-1 -1.
`O=C(NC(=S)Nc1ccc2c(c1)OCCO2)c1ccccc1F` gave Mcl1 Bid PPI 68*, p47phox inh 6, Mcl1-Noxa inh 33, 14-3-3 Bad PPI -2 and Bim-Mcl-1 -3.
COc1ccc(-c2nnc(SCc3c(C)noc3C)o2)cc1 was read as Mcl1 Bid PPI -7, p47phox inh -9, Mcl1-Noxa inh -3, 14-3-3 Bad PPI -15 and Bim-Mcl-1 2.
Nc1nnc(CC(=O)N/N=C/c2cccc(OCCOc3ccccc3)c2)s1 was read as Mcl1 Bid PPI 51*, p47phox inh -9, Mcl1-Noxa inh -6, 14-3-3 Bad PPI 11 and Bim-Mcl-1 0.
O=c1c2c(nc3nc(NCc4cccc(Cl)c4)[nH]n13)CCC2 was read as Mcl1 Bid PPI -20, p47phox inh -6, Mcl1-Noxa inh -8, 14-3-3 Bad PPI 72* and Bim-Mcl-1 -2.
For COc1ccc(-c2cc(C(F)(F)F)nc(S(=O)(=O)CCCC(=O)Nc3cccc(O)c3)n2)cc1OC the results were Mcl1 Bid PPI -11, p47phox inh -2, Mcl1-Noxa inh 7, 14-3-3 Bad PPI -4 and Bim-Mcl-1 0.
`CC(C)(C)c1ccc(/C=C/C(=O)c2ccc(NC3=NCCCS3)cc2)cc1` gave Mcl1 Bid PPI 11, p47phox inh -26, Mcl1-Noxa inh 23, 14-3-3 Bad PPI -12 and Bim-Mcl-1 -6.
COc1ccccc1/C=C/C(=O)NCC(=O)N/N=C/c1cc(Br)ccc1OC was read as Mcl1 Bid PPI 1, p47phox inh -7, Mcl1-Noxa inh 27, 14-3-3 Bad PPI -1 and Bim-Mcl-1 -3.
Screening COc1ccc(N=C2S/C(=C\c3ccc(OCC(=O)O)cc3)C(=O)N2CCc2c[nH]c3ccccc23)cc1 returned Mcl1 Bid PPI 49, p47phox inh -6, Mcl1-Noxa inh 70*, 14-3-3 Bad PPI 69 and Bim-Mcl-1 -10.
